Assay [1] is described as follows: Caspase-3/7 induction in HepG2 cells by small molecules, qHTS assay (AID 1346978). Further: nearly all actives have a fitted effect of over 15% in size. Further: potency means the concentration at half of the fitted maximal effect. Summed up: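 Caspase-3/7 induction was measured by Caspase-Glo 3/7 luminescence (30 min, room temperature) after a 17 hr compound exposure of wild-type HepG2 cells seeded at 2,000 per well and pre-incubated 5 hr.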
The target in assay [2] is Nuclear receptor subfamily 1 group I member 2 (Homo sapiens) (UniProt O75469). The assay can be described thus: Human pregnane X receptor (PXR) small molecule agonists, qHTS assay (AID 1346982). Further: nearly all actives have a fitted effect of over 35% in size. Further: potency means the concentration at half of the fitted maximal effect. Summed up:
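Agonist mode qHTS: PXR-Luc HepG2 cells plated 5 hr before DMSO-dissolved compounds were pinned in, cultured 24 hr at 37 C, 5% CO2; ONE-Glo luminescence readout.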
(In general: Quantitative high-throughput screening tests each substance at several concentrations.)

Assay [3] has the same target. The assay can be described thus: CYP3A4 induction through human pregnane X receptor (PXR) by small molecules, qHTS assay (AID 1346984). Further: nearly all actives have a fitted effect of over 40% in size. The method in brief:
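Steps: seed DPX-2 cells, 5 hr at 37C; pin-transfer compounds; 24 hr at 37C; add Luciferin-IPA (3uM final), 3 hr at 37C; add One-Glo, 30 min RT; read luminescence.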

For assay [4] the target is unchanged. The assay can be described thus: Human pregnane X receptor (PXR) activation by small molecules, qHTS assay (AID 1346985). Further: nearly all actives have a fitted effect of over 40% in size. Summed up: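 DPX-2 cells (HepG2 co-transfected with a PXR response element and a CYP3A4-promoter luciferase construct) were seeded at 2,000 per well, rested 5 hr at 37C, then exposed to DMSO-dissolved compounds for 24 hr. Activation was read as luciferase luminescence.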

In assay [5] the target is Cytochrome P450 2C19 (Homo sapiens) (UniProt P33261). The assay can be described thus: Cytochrome P450 Family 2 Subfamily C Member 19 (CYP2C19) small molecule antagonists: luciferase reporter qHTS assay (AID 1671197). Further: nearly all actives have a fitted effect of over 65% in size. Further: potency means the concentration at half of the fitted maximal effect. Summed up:
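Inhibition of CYP2C19 was scored from loss of luminescence in a P450-Glo proluciferin substrate assay, NADPH-started and run 1 h at 37C, with ketoconazole as positive control.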
On the technique in general: Reporter assays use an easily measured gene product as a stand-in for the process of interest.

Assay [6] deals with Cytochrome P450 2C9 (Homo sapiens) (UniProt P11712). The assay is described as follows: Cytochrome P450 Family 2 Subfamily C Member 9 (CYP2C9) small molecule antagonists: luciferase reporter qHTS assay (AID 1671198). Further: nearly all actives have a fitted effect of over 50% in size. Further: potency means the concentration at half of the fitted maximal effect. The method in brief:
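Enzyme-substrate mix preincubated with compound 10 min at room temperature; reaction started with NADPH regeneration solution, 1 h 37C. Luminescent luciferin product read after 20 min detection reagent.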

In assay [7] the target is Voltage-gated inwardly rectifying potassium channel KCNH2 (Homo sapiens) (UniProt Q12809). The assay is described as follows: Human Ether-a-go-go-Related Gene (hERG) channel small molecule antagonists: fluorescence cell-based qHTS assay (AID 1671200). Further: nearly all actives have a fitted effect of over 50% in size. Further: potency means the concentration at half of the fitted maximal effect. The method in brief:
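First, 1000 cells per well are seeded and cultured overnight at 37 C. Next, FluxOR II dye is loaded for 1 h at room temperature, protected from light. After 10 more minutes, stimulus is added and fluorescence is read.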
On the technique in general: Block of hERG is tested as a sign of cardiac risk.

Assay [8] has as its target Cytochrome P450 3A4 (Homo sapiens) (UniProt P08684). The assay can be described thus: Cytochrome P450 Family 3 Subfamily A Member 4 (CYP3A4) small molecule antagonists: luciferase reporter qHTS assay (AID 1671201). Further: nearly all actives have a fitted effect of over 50% in size. Further: potency means the concentration at half of the fitted maximal effect. The method in brief: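 Enzyme and proluciferin substrate are mixed with test chemicals for 10 min, then NADPH regeneration system drives turnover for 1 h at room temperature. A detection reagent halts the reaction; luminescence after 20 min gives relative activity.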

Assay [9] in a line: Caspase-3/7 induction in CHO-K1 cells by small molecules, qHTS assay (AID 1346980). Further: nearly all actives have a fitted effect of over 15% in size. Further: potency means the concentration at half of the fitted maximal effect. Summed up:
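Luminescent Caspase-Glo 3/7 read (30min, room temperature) quantified apoptosis induction. Cells were wild-type CHO-K1, treated with compound for 17hr at 37 C and 5% CO2.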

The nature of assay [10]: Caspase-3/7 induction in HepG2 cells by small molecules, qHTS cell viability counter screen (AID 1346981). Further: nearly all actives have a fitted effect of over 30% in size. Further: potency means the concentration at half of the fitted maximal effect. The method in brief: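 Steps: seed 2,000 HepG2 cells per well; incubate 5 hr at 37 C; pin-add compounds in DMSO; incubate 16 hr; add CellTiter-Fluor; after 1 hr at 37 C and 5% CO2, read fluorescence.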
Assay [11] deals with Cytochrome P450 1A2 (Homo sapiens) (UniProt P05177). The assay can be described thus: Cytochrome P450 Family 1 Subfamily A Member 2 (CYP1A2) small molecule antagonists: luciferase reporter qHTS assay (AID 1671199). Further: nearly all actives have a fitted effect of over 50% in size. Further: potency means the concentration at half of the fitted maximal effect. The method in brief:
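Inhibition of CYP1A2 conversion of proluciferin to luciferin, detected by luminescence. Reaction run 1 h at room temperature with NADPH regeneration after brief compound preincubation.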

Assay [12] has as its target Cytochrome P450 2D6 (Homo sapiens) (UniProt P10635). The assay is described as follows: Cytochrome P450 Family 2 Subfamily D Member 6 (CYP2D6) small molecule antagonists: luciferase reporter qHTS assay (AID 1671196). Further: nearly all actives have a fitted effect of over 50% in size. Further: potency means the concentration at half of the fitted maximal effect. The method in brief: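 P450-Glo format: CYP2D6 converts a proluciferin substrate to luciferin in an NADPH-driven reaction lasting 1 h at room temperature. Light output, proportional to CYP2D6 activity, reflects interference by test chemicals.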

Assay [13] concerns the target Nuclear receptor subfamily 1 group I member 2 (Rattus norvegicus) (UniProt Q9R1A7). The assay is described as follows: Rat pregnane X receptor (rPXR) activation by small molecules, qHTS assay (AID 1346983). Further: nearly all actives have a fitted effect of over 20% in size. To be noted: rPXR luciferase reporter cells, One-Glo luminescence, 24 h; max activation: stronger effect = higher value. The method in brief: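 Luminescent readout (One-Glo luciferase, 30 min room temperature) followed 24 hr compound treatment at 37 C of rPXR cells plated 2,000 per well and preincubated 5hr; qHTS format with compounds delivered in DMSO.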

“And” between values parts separate entries of the source, which are not always exact repeats. Identical values can stand only once. Inconclusive results are not listed. Some compounds were tested as several samples or in several runs, with calls that do not always agree. The source made the active and inactive calls. The call rests on the fitted dose curve; in most records, active means well fitted curve in the direction sought with a large enough effect in the repeat runs; inconclusive means weak or mixed curves; inactive means no such curve, though single readings can be large; an effect the other way counts as inactive or inconclusive.
On the % scale 0 is the no-effect control and ±100 the full control effect.

Sequence of Cytochrome P450 2D6 (Homo sapiens) (P10635 whole entry, looked up): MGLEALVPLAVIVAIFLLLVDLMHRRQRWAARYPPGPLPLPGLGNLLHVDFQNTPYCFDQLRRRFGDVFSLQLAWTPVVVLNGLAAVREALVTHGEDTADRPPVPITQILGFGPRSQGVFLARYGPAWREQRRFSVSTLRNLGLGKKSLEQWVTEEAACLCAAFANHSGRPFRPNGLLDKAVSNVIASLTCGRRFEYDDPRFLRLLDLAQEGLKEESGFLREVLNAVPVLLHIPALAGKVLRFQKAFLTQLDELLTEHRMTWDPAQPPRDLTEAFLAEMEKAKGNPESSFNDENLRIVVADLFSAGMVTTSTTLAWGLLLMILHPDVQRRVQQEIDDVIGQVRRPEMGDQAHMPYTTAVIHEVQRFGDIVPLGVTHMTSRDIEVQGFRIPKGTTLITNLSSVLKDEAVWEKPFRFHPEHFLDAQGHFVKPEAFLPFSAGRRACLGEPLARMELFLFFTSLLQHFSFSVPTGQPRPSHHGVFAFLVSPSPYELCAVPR
Sequence of Cytochrome P450 3A4 (Homo sapiens) (P08684 whole entry, looked up): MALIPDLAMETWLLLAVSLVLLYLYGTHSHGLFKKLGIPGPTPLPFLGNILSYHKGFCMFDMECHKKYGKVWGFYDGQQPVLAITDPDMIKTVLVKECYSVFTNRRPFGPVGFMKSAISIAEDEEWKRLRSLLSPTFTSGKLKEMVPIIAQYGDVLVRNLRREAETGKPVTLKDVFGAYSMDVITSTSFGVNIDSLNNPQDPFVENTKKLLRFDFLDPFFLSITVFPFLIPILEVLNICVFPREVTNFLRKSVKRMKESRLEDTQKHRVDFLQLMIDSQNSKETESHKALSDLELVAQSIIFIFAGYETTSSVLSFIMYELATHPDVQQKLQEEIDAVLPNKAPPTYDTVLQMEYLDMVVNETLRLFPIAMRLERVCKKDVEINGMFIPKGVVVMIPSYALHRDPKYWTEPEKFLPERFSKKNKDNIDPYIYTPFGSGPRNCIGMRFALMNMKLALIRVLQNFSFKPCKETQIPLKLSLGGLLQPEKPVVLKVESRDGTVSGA
Sequence of Nuclear receptor subfamily 1 group I member 2 (Rattus norvegicus) (Q9R1A7 whole entry, looked up): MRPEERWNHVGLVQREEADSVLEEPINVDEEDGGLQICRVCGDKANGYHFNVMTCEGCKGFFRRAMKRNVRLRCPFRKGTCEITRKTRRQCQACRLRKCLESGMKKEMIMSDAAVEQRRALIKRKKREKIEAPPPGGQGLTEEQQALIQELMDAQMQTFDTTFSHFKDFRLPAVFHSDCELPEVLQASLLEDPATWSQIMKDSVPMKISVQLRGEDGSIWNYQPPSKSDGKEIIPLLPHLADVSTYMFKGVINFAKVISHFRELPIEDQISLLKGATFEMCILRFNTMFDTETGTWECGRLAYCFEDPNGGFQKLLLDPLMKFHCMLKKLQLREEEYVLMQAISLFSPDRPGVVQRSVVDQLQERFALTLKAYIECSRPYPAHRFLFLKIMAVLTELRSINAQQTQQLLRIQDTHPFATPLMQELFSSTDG
Sequence of Nuclear receptor subfamily 1 group I member 2 (Homo sapiens) (O75469 whole entry, looked up): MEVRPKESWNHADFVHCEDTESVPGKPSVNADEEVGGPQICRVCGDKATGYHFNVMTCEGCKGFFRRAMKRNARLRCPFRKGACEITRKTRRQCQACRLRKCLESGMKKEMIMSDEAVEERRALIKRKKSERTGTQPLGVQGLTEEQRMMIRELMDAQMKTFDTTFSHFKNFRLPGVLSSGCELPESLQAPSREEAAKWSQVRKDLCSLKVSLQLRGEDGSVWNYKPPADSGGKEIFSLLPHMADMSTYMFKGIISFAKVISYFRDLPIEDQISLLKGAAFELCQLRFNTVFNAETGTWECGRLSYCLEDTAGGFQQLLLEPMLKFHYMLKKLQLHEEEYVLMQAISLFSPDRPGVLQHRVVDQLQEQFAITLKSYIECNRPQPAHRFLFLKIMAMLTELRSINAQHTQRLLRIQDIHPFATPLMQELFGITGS
Sequence of Cytochrome P450 1A2 (Homo sapiens) (P05177 whole entry, looked up): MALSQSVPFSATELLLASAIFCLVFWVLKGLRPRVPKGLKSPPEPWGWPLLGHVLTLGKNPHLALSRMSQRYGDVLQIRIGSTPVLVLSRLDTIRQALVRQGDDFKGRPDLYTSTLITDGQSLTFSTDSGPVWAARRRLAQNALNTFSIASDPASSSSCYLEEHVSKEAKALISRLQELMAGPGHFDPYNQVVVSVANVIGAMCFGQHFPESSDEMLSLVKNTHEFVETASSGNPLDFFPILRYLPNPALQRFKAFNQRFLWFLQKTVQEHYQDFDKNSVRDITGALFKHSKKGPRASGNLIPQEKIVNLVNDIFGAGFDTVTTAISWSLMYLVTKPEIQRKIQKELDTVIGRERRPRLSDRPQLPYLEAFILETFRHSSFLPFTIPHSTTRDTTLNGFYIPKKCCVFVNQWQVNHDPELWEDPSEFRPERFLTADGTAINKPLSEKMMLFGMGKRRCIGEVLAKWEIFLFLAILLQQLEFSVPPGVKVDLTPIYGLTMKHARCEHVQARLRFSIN
Sequence of Cytochrome P450 2C19 (Homo sapiens) (P33261 whole entry, looked up): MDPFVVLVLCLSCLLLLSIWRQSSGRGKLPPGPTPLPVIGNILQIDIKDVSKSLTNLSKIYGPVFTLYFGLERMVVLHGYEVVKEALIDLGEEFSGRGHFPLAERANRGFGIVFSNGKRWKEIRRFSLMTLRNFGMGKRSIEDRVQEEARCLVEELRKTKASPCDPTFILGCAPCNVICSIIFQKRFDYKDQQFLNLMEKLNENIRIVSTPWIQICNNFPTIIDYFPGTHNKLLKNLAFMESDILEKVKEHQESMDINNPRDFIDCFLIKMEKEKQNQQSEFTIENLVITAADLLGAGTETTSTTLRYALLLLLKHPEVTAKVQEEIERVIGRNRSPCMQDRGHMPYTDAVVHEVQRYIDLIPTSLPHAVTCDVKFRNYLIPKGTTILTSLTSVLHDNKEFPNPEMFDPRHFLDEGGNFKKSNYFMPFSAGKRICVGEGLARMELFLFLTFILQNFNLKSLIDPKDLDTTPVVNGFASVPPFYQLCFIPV
Sequence of Voltage-gated inwardly rectifying potassium channel KCNH2 (Homo sapiens) (Q12809 whole entry, looked up): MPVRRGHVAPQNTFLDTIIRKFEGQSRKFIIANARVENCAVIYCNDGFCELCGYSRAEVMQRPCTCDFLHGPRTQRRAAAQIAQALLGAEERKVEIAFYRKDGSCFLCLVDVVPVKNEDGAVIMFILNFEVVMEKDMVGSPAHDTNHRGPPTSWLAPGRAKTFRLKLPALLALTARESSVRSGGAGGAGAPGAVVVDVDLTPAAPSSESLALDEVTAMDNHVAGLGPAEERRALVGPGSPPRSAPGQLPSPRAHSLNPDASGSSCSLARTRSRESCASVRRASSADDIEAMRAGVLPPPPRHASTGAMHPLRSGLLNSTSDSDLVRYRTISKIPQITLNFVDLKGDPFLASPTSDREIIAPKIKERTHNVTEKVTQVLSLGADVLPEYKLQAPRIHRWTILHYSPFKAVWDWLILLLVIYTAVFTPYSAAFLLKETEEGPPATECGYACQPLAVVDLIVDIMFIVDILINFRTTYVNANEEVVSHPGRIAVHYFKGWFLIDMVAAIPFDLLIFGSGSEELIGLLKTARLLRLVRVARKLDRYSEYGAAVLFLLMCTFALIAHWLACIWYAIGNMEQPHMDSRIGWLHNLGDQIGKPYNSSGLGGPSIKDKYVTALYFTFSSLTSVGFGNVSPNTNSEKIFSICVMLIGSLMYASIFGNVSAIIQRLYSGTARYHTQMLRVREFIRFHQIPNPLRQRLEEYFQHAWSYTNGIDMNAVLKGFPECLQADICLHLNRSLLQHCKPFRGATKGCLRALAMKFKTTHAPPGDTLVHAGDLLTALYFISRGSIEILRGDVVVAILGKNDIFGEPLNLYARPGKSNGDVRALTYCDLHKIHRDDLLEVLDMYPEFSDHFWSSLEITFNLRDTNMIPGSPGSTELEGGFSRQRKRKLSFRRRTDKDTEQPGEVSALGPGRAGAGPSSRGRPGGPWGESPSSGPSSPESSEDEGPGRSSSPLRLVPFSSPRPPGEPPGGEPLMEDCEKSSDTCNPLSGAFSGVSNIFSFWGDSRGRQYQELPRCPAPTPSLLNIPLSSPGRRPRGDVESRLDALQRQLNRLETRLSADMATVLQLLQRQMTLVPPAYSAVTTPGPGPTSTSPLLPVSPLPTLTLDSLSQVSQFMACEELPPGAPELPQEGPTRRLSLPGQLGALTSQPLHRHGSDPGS
Sequence of Cytochrome P450 2C9 (Homo sapiens) (P11712 whole entry, looked up): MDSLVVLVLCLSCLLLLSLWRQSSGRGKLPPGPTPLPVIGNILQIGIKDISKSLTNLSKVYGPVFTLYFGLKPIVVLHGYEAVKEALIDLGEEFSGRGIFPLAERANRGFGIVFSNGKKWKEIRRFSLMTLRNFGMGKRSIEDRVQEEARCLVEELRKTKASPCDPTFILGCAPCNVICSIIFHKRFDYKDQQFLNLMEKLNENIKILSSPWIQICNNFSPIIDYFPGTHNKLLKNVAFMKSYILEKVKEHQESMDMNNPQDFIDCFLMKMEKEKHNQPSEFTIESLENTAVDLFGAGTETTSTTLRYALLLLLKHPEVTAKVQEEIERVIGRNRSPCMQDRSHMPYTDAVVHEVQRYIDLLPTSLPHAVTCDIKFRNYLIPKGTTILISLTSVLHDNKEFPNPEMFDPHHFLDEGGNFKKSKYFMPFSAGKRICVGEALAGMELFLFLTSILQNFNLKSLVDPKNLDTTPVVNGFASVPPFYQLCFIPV

With `CCN(CC)CCCC(C)Nc1c2ccc(Cl)cc2nc2ccc(OC)cc12` (stereo not drawn), the values for the Potency in assay [1] and in assay [2] were 29.8 µM (active) and 5.96 µM (active), respectively. The Potency entry in assay [3], in assay [4], in [5], in assay [6], in assay [7] and in [8] was “inactive” each time.
For the compound `CC(C)(C)CC(C)(C)c1ccc(OCCOCC[N+](C)(C)Cc2ccccc2)cc1`, the Potency entry in [1], in assay [9], in assay [5], in assay [11] and in assay [8] was “inactive” in each case. Besides, the Potency in assay [10] was 61.1 µM (active); in assay [6] it was 79.6 µM (active) and inactive.
Turning to `CCOc1ccc2nc3cc(N)ccc3c(N)c2c1`, the Potency result in assay [1], in assay [9], in [2], in assay [3], in [4] and in [5] was “inactive” throughout. Besides, the Potency entry in [6], in assay [7] and in [8] was “inactive” in each case. The Potency in assay [12] was 15.5 µM (active); in assay [11], 0.871 µM (active).
With `CCN(CC)CCNC(=O)c1c(C)[nH]c(/C=C2\C(=O)Nc3ccc(F)cc32)c1C`, the Potency was 26.6 µM (active) in assay [1] and 10.6 µM (active) in assay [10]. In assay [9], the Potency entry was “inactive”. Moreover, the max activation in [13] was -11.9% (inactive).
In the case of `O=C(N/N=C/c1ccccc1O)c1ccncc1`, the Potency entry in [1], in assay [9], in [2], in assay [3], in assay [4] and in assay [7] was “inactive” in each case. Further, the Potency in assay [12] was 27.5 µM (active); in assay [6], 2.19 µM (active); in assay [11], 0.575 µM (active).
As for `Cc1cccc(N(C)C(=S)Oc2ccc3c(c2)C2CCC3C2)c1` (stereo not drawn), the Potency entry in assay [1], in [9], in assay [10] and in assay [7] was “inactive” in each case. For the same compound, the Potency in assay [2] was 11.9 µM (active); in assay [5] it was 1.74 µM (active); in assay [11] it was 9.11 µM (active).
For the compound `Cc1onc(-c2ccccc2Cl)c1C(=O)N[C@@H]1C(=O)N2[C@@H]1SC(C)(C)[C@@H]2C(=O)O`, the Potency entry in assay [1], in [9], in assay [10] and in [7] was “inactive” in each case.
With `O=C(Oc1ccccc1)c1ccccc1C(=O)Oc1ccccc1`, the Potency result in assay [1], in assay [9], in [2], in assay [12] and in assay [8] was “inactive” throughout. The Potency in assay [5] was 15.9 µM (active); in assay [11], 5.64 µM (active).
As for `O=c1[nH]sc2ccccc12`, the Potency entry in [1], in assay [9], in assay [12] and in [5] was “inactive” throughout. Further, the Potency in [2] is 8.63 µM (active); in [6] it was 31.7 µM (active); in assay [11], 31.7 µM (active); in [7] it was 49 µM (active); in assay [8] it was 39.9 µM (active).
Turning to `CCCCC(CC)COC(=O)c1ccccc1C(=O)O` (stereo not drawn), the Potency result in assay [1], in assay [9], in assay [7] and in assay [8] was “inactive” each time. For the same compound, the Potency in [2] was 35 µM (active); in [5] it was 40.6 µM (active); in assay [6], 5.91 µM (active); in assay [11], 54.2 µM (active).
As to `NNc1nc(-c2ccc(N)cc2)cs1`, the Potency entry in assay [1] and in [9] was “inactive” in each case. In addition, the Potency in assay [12] was 71 µM (active); in assay [5] it was 79.6 µM (active); in assay [11], 35.6 µM (active); in assay [8], 14.2 µM (active).
Consider `O=c1[nH]cnc2nc[nH]c12`, for which the Potency entry in assay [1], in [9], in assay [2], in assay [3], in assay [4] and in [12] was “inactive” throughout. The Potency entry in assay [5], in [6], in assay [7] and in assay [8] was “inactive” in each case.
As to `CCCCCCOC(=O)c1ccc(O)cc1`, the Potency entry in [1], in assay [9], in assay [10] and in assay [2] was “inactive” throughout. Moreover, the Potency in assay [5] was 11.3 µM (active) and 20 µM (active); in assay [6], 35.6 µM (active) and 39.9 µM (active); in assay [11], 11.3 µM (active) and 8.94 µM (active); in assay [8] it was 79.8 µM (active) and inactive.
In the case of `O=C1c2ccccc2Cc2ccccc21`, the Potency entry in assay [1], in assay [9], in assay [12] and in [7] was “inactive” each time. For the same compound, the Potency is 27.5 µM (active) in assay [2]; 9.01 µM (active) in assay [5]; 16 µM (active) in [6]; 0.452 µM (active) in [11]; 22.6 µM (active) in assay [8].
As for `COc1ccc(CN2CCN(C(c3ccc(F)cc3)c3ccc(F)cc3)CC2)c(OC)c1OC`, the Potency entry in assay [1], in assay [9], in [4] and in assay [11] was “inactive” throughout. For the same compound, the Potency was 26.6 µM (active) in assay [10], 4.9 µM (active) in assay [12], 11 µM (active) in assay [6] and 0.674 µM (active) in assay [7]. In addition, the max activation in assay [13] was -8.37% (inactive).
For the compound `CC(C)=CCOc1ccc(/C=C/C(=O)c2ccc(OCC=C(C)C)cc2OCC(=O)O)cc1`, the Potency result in assay [1], in assay [9], in [10], in assay [2], in assay [11] and in assay [8] was “inactive” each time. In addition, the Potency in assay [6] was 15.5 µM (active).
Take `CCCCCCC[N+](CC)(CC)CCCCc1ccc(Cl)cc1`: the Potency result in [1], in assay [9], in assay [2], in [3], in assay [4] and in assay [5] was “inactive” in each case. Also, the Potency result in [6] and in [11] was “inactive” each time. The Potency in [12] was 0.219 µM (active).
In the case of `Nc1c2ccccc2nc2ccccc12`, the Potency is 21.4 µM (active) and 11.9 µM (active) in [1]; 12 µM (active) in assay [9]; 700 nM (active) and 11 µM (active) in [12]; 1.25 µM (active) and 2.45 µM (active) in [11]. The Potency entry in assay [10], in [5], in assay [6] and in [8] was “inactive” each time.
For `CCOC(=O)/C=C(C)/C=C/C=C(C)/C=C/c1c(C)cc(OC)c(C)c1C`, the Potency result in assay [1], in assay [9], in assay [10], in assay [3], in assay [4] and in assay [7] was “inactive” each time. Besides, the max activation in assay [13] was -4.32% (inactive). Moreover, the values for the Potency in [6] and in assay [11] were 6.17 µM (active) and 24.5 µM (active), respectively.
Turning to `CC(=O)OCC(C)OC(C)=O` (stereo not drawn), the Potency entry in assay [1], in assay [9], in [2], in [12], in [5] and in assay [6] was “inactive” in each case. Besides, the Potency entry in assay [11], in assay [7] and in [8] was “inactive” throughout.

The values above are taken from PubChem BioAssay (Tox21).
